This is an account of results in PubChem BioAssay (NCI).

Some test systems named below: NCI-H23 lung; NCI-H226 lung; NCI-H322M lung; HOP-62 NSCLC; NCI-H460 lung; HOP-92 NSCLC; NCI-H522 lung; A549/ATCC NSCLC; 786-0 renal; COLO 205 colon; DU-145 prostate; K-562 leukemia; MALME-3M melanoma; MDA-MB-231 breast; RXF 393 renal; SF-268 CNS; SF-295 CNS; SF-539 CNS; UACC-257 melanoma; M14 melanoma.
What all share (assay): NCI-60 one-dose screen, 48 h (100 = growth as untreated, 0 = no growth, -100 = all killed)
Holding throughout (details): 10 µM unless noted

About 83,000 compounds went through this panel and 20% of them were active in at least one assay; those are over-represented in the sample as a whole.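 Results are percent growth after 48 hours of single-concentration exposure. 100 means growth as in untreated cells, lower positive values show inhibition; negative values down to -100 show cell death.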 Unmarked numbers belong to inactive results. Active and inactive are the calls of the source. How the source made its calls: active means growth percent below 10; inactive means the rest.

As to `COc1ccc(C2=NN(C=O)C(c3ccc(Oc4nc5c(c(=O)n(C)c(=O)n5C)n4C)c(OC)c3)C2)cc1` (stereo not given), the growth is 80.7% with NCI-H23 lung; 82.4% in the assay on NCI-H226 lung; 76.6% in the assay on NCI-H322M lung; 87% in the assay with HOP-62 NSCLC; 99% with NCI-H460 lung; 95.2% in the assay on HOP-92 NSCLC. Also, the growth in the assay with NCI-H522 lung was 92.9%; in the assay with A549/ATCC NSCLC, 56.6%; in the assay with 786-0 renal it was 103%; with COLO 205 colon, 91.5%; in the assay with DU-145 prostate, 60.9%; in the assay with K-562 leukemia it was 89.9%. In addition, the growth in the assay with MALME-3M melanoma is 102%; in the assay with MDA-MB-231 breast, 77.6%; with RXF 393 renal, 110%; with SF-268 CNS it was 57.8%; with SF-295 CNS it was 75.5%; with SF-539 CNS it was 110%. In addition, the figures for the growth in the assay with UACC-257 melanoma and in the assay with M14 melanoma were -10.3% (active) and 68.9%, respectively.
As to `O=C1/C(=C/c2ccc(-c3ccc(Cl)cc3)o2)SC(=S)N1CCc1ccc(O)cc1`, the growth in the assay on NCI-H23 lung is 81.3%; in the assay on NCI-H226 lung, 84.1%; in the assay on NCI-H322M lung, 70.3%; in the assay on HOP-62 NSCLC, 46.8%; in the assay on NCI-H460 lung, 9.88% (active); with HOP-92 NSCLC, 55.3%. The growth in the assay on NCI-H522 lung was -18.8% (active); in the assay on A549/ATCC NSCLC, 17.6%; in the assay with 786-0 renal it was 60.9%; with COLO 205 colon it was 16.8%; in the assay on DU-145 prostate it was 29.1%; in the assay on K-562 leukemia it was 26.1%. Further, the growth was 76.7% in the assay on MALME-3M melanoma; 75.6% in the assay on MDA-MB-231 breast; 70% with RXF 393 renal; 31.2% with SF-268 CNS; 104% in the assay on SF-295 CNS; 70.9% with SF-539 CNS. The values for the growth in the assay on UACC-257 melanoma and in the assay on M14 melanoma were 42% and 38.2%, respectively.
`Cn1cc(-c2ccc3occ(-c4cccc(-c5ccncc5)c4)c3n2)cn1`: the growth with NCI-H23 lung is 19.5%; in the assay on NCI-H226 lung, 33.6%; with NCI-H322M lung, 34.3%; in the assay with HOP-62 NSCLC it was 13.9%; in the assay with NCI-H460 lung, 13.5%; in the assay on HOP-92 NSCLC it was 50.6%. For the same compound, the growth was -18.5% (active) with NCI-H522 lung; 17.7% in the assay on A549/ATCC NSCLC; 17.7% in the assay on 786-0 renal; 14.7% with COLO 205 colon; 26.9% in the assay on DU-145 prostate; 8.55% (active) in the assay on K-562 leukemia. Besides, the growth in the assay on MALME-3M melanoma is 21.2%; with MDA-MB-231 breast, 35.4%; in the assay on RXF 393 renal, 4.67% (active); in the assay on SF-268 CNS, 28.5%; in the assay on SF-295 CNS it was 1.64% (active); in the assay on SF-539 CNS it was -23% (active). For the same compound, the growth was 40.9% with UACC-257 melanoma and 1.71% (active) in the assay with M14 melanoma.
As to `O=C1/C(=C/c2ccccc2)COc2ccc(O)cc21`, the growth in the assay on NCI-H23 lung was 97.2%; in the assay on NCI-H226 lung it was 104%; in the assay with NCI-H322M lung, 99.3%; with HOP-62 NSCLC, 104%; with NCI-H460 lung, 103%; in the assay on HOP-92 NSCLC it was 93.7%. Further, the growth was 73.5% with NCI-H522 lung; 90.5% with A549/ATCC NSCLC; 86.9% in the assay on 786-0 renal; 93.2% with COLO 205 colon; 88.5% with DU-145 prostate; 17.5% with K-562 leukemia. Also, the growth is 106% with MALME-3M melanoma; 92.9% in the assay with MDA-MB-231 breast; 105% in the assay with RXF 393 renal; 90.6% in the assay with SF-268 CNS; 107% in the assay on SF-295 CNS; 108% with SF-539 CNS. Also, the growth in the assay on UACC-257 melanoma was 98.2%; with M14 melanoma it was 85.8%.
For `O=C1C(c2c(O)[nH]c3ncccc23)=Nc2ccccc21`, the growth with NCI-H23 lung was 76%; in the assay with NCI-H226 lung, 89%; in the assay with NCI-H322M lung, 79.7%; with HOP-62 NSCLC, 86.8%; in the assay on NCI-H460 lung, 47.7%; with HOP-92 NSCLC, 96.9%. In addition, the growth was 76.3% with NCI-H522 lung; 82.4% with A549/ATCC NSCLC; 84.1% with 786-0 renal; 82.8% with COLO 205 colon; 81.2% with DU-145 prostate; 85.5% in the assay with K-562 leukemia. Further, the growth is 139% in the assay with MALME-3M melanoma; 78.3% with MDA-MB-231 breast; 71.2% with RXF 393 renal; 84.4% with SF-268 CNS; 102% in the assay with SF-295 CNS; 90.9% with SF-539 CNS. Further, the figures for the growth with UACC-257 melanoma and with M14 melanoma were 96.5% and 93.7%, respectively.
With `CC(=O)O[C@H]1C[C@@]2(C)[C@@H](C[C@@H](O)[C@H]3[C@@]4(C)CC[C@H](N5CCCC5)[C@@H](C)[C@@H]4CC[C@@]32C)/C1=C(\CCC=C(C)C)C(=O)O`, the growth in the assay with NCI-H23 lung was 95.7%; in the assay on NCI-H226 lung, 94.6%; in the assay with NCI-H322M lung, 101%; with HOP-62 NSCLC it was 100%; with NCI-H460 lung it was 101%; in the assay on HOP-92 NSCLC it was 83.7%. Moreover, the growth was 91.2% with NCI-H522 lung; 102% in the assay with A549/ATCC NSCLC; 105% in the assay with 786-0 renal; 108% with COLO 205 colon; 105% with DU-145 prostate; 14.8% in the assay on K-562 leukemia. For the same compound, the growth in the assay with MALME-3M melanoma is 95.6%; in the assay with MDA-MB-231 breast it was 109%; in the assay with RXF 393 renal it was 98.9%; in the assay on SF-268 CNS, 98.9%; in the assay with SF-295 CNS, 96.3%; with SF-539 CNS it was 96.1%. For the same compound, the growth is 98.1% with UACC-257 melanoma and 92.2% in the assay with M14 melanoma.
Take `O=C1NCCS(=O)(=O)/C1=C\C=C\c1cccc(C(F)(F)F)c1`: the growth is 22.3% with NCI-H23 lung; 31.6% in the assay on NCI-H226 lung; 63.4% in the assay on NCI-H322M lung; 35.8% in the assay on HOP-62 NSCLC; 50.1% with NCI-H460 lung; 100% with HOP-92 NSCLC. For the same compound, the growth was 16.9% in the assay with NCI-H522 lung; 39.4% with A549/ATCC NSCLC; 20.1% in the assay with 786-0 renal; 25.2% in the assay with COLO 205 colon; 29.4% in the assay with DU-145 prostate; 17.3% in the assay on K-562 leukemia. Further, the growth is 29.9% in the assay with MALME-3M melanoma; 49.1% with MDA-MB-231 breast; 35.5% in the assay with RXF 393 renal; 28.6% in the assay on SF-268 CNS; 82.7% in the assay with SF-295 CNS; 10.6% in the assay on SF-539 CNS. In addition, the growth was 38.6% in the assay on UACC-257 melanoma and 7.1% (active) with M14 melanoma.
As for `Cc1ccc(OCCOCCOCCOCCOc2ccc(C)n(O)c2=S)c(=S)n1O`, the growth in the assay on NCI-H23 lung was 18.5%; with NCI-H226 lung, 7.35% (active); with NCI-H322M lung, 23.6%; in the assay on HOP-62 NSCLC, -0.489% (active); in the assay on NCI-H460 lung it was 1.54% (active); with HOP-92 NSCLC, 36.8%. For the same compound, the growth with NCI-H522 lung is 17.9%; in the assay with A549/ATCC NSCLC it was 12.5%; with 786-0 renal, -5.93% (active); in the assay with COLO 205 colon it was 5.35% (active); in the assay on DU-145 prostate, 17.5%; in the assay on K-562 leukemia it was 16.2%. Moreover, the growth in the assay with MALME-3M melanoma is 15.6%; in the assay with MDA-MB-231 breast it was 34.9%; with RXF 393 renal, 38.6%; with SF-268 CNS, 11.4%; in the assay with SF-295 CNS it was 18.2%; in the assay on SF-539 CNS, 5.23% (active). Further, the growth was -9.07% (active) in the assay on UACC-257 melanoma and -16.1% (active) in the assay with M14 melanoma.
